# Experimental data: PubChem BioAssay (Tox21)
# Values joined by “and” are separate entries in the source; they are usually repeats but may differ in a detail not shown here. Equal entries are not always repeated. Inconclusive results are not listed. Unmarked numbers belong to inactive results. Active and inactive are the calls of the source. The call rests on the fitted dose curve; in most records, active means well fitted inhibition curve with a large enough effect in the repeat runs; inconclusive means weak or mixed curves; inactive means no such curve, though single readings can be large or run the other way.
# Molecular target: Estrogen receptor (Homo sapiens) (UniProt P03372)
# Sequence (P03372 whole entry, looked up): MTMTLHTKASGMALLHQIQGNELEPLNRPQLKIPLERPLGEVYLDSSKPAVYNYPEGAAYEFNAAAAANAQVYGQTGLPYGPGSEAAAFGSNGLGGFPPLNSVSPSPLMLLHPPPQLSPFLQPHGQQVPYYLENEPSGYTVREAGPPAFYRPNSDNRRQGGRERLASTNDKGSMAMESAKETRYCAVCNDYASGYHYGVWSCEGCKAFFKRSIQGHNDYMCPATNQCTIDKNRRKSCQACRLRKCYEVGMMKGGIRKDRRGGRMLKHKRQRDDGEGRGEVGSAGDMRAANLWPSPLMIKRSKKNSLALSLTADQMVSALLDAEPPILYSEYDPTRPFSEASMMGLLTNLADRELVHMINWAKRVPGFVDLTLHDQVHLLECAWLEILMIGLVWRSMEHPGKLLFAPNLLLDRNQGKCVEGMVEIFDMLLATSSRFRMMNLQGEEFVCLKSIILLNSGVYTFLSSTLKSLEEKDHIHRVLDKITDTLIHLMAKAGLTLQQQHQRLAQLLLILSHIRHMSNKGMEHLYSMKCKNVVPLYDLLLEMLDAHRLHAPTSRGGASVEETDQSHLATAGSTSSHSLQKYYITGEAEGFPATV
# Experiment: qHTS assay to identify small molecule antagonists of the estrogen receptor alpha (ER-alpha) signaling pathway using the BG1 cell line in the presence of 0.1 nM 17-beta-estradiol (AID 1259244); further: nearly all actives have a fitted effect of over 50% in size
# Details: VM7Luc4E2 (BG1) ERE-luciferase, antagonist mode, 0.1 nM E2, 22 h; series mostly up to 92.4 µM; activity change, negative = inhibition: at the top concentration
# Excerpt: National Center for Advancing Translational Sciences [NCATS]
# NIH Chemical Genomics Center [NCGC]
# U.S. Environmental Protection Agency [EPA]
# National Institutes of Environmental Health Sciences [NIEHS]
# National Toxicology Program [NTP]
# U.S. Food and Drug Administration [FDA]
# Estrogen receptor (ER), a member of the nuclear hormone receptor plays an important role in development, metabolic homeostasis and reproduction. Two subtypes of ER, ER-alpha and ER-beta, have similar expression patterns with some uniqueness in both types. Endocrine disrupting chemicals (EDCs) and their interactions with steroid hormone receptors like ER causes disruption of normal endocrine function. Therefore, it is important to understand the effect of environmental chemicals in ER signaling pathway. For identifying ER antagonists, VM7Luc4E2 cell line was used to screen against Tox21 compound libraries.
# VM7Luc4E2 cell line (provided by Denison MS, University of California) endogenously express full-length ER-alpha and is stably transfected with a plasmid containing four estrogen responsive elements (ERE) upstream of a luciferase reporter gene. The current screening for identification of ER-alpha inhibitors against Tox21 compound libraries used lower concentration (0.1 nM) of 17beta-Estradiol as a stimulator.
# Tox21 Assay Protocol Summary:
# VM7Luc4E2 cells were cultured in phenol red free assay medium containing 10% charcoal stripped FBS for 5 days prior to the assay. The cells were dispensed at 4,000 cells/well in 4 uL of assay medium into white wall/solid-bottom 1536-well plates (Corning Life Sciences, Corning, NY) using a Multidrop Combi (ThermoFisher Scientific, Waltham, MA) dispenser. After the assay plates were incubated at 37C and 5% CO2 for 24 hr, 23 nL of compounds dissolved in DMSO, positive controls or DMSO only was transferred to the assay plates by a Pintool station (Kalypsys, San Diego, CA). The transfer of compounds was followed by the addition of 1 uL of 0.1 nM (final concentration) agonist (17beta-Estradiol)/assay medium using a Flying Reagent Dispenser (FRD, Aurora Discovery, San Diego, CA). The plates were incubated at 37C and 5% CO2 for 22 hr. For luciferase reporter gene assay, 4 uL of ONE-Glo reagent (Promega Corporation, Madison, WI) was added to each well using the FRD and after 30 min incubation at room temperature luminescence intensity was measured using ViewLux plate reader (PerkinElmer, Shelton, CT).
# On the % scale 0 is the no-effect control and ±100 the full control effect; potency means the concentration at half of the fitted maximal effect.
Structure (SMILES),"activity change, negative = inhibition",Potency
CC(C)(C1CCC(O)CC1)C1CCC(O)CC1 (stereo not given),-22.9%,–
BrCc1ccc(Br)cc1,-0.767%,–
C=C1C[C@@H]2[C@H](CC[C@]3(C)C(=O)CC[C@@H]23)[C@@]2(C)C=CC(=O)C=C12,6.45% [at 42.5 µM],–
CCN(CCO)CCO,1.65%,–
C=CCC1(C(C)CC)C(=O)NC(=O)NC1=O (stereo not given),-0.159% [at 42.5 µM],–
CC(C)(C)c1cc(O)ccc1O,-10.2%,–
N[C@@H]1C[C@H]1c1ccccc1,47.8% [at 42.5 µM],–
CCOC(=O)Nc1cccc(OC(=O)Nc2ccccc2)c1,16.5%,–
CCC1(CC)C(=O)C=CNC1=O,-5.72% [at 42.5 µM],–
C[C@]12C=CC(=O)C=C1CC[C@@H]1[C@@H]2CC[C@@]2(C)[C@H]1CC[C@]2(C)O,-11.8% [at 42.5 µM],–
CCN[C@@H](C)Cc1ccccc1,-1.27%,–
C=CC1(C)OC(=O)N(c2cc(Cl)cc(Cl)c2)C1=O (stereo not given),-4.23%,–
CN(C)C1CCCCC1,6.35%,–
C=CCCC#N,-0.114%,–
CC[C@H](O)C(C[C@H](C)N(C)C)(c1ccccc1)c1ccccc1,-22.7%,–
CCCCCCCCSC(=O)Oc1cc(Cl)nnc1-c1ccccc1,0.384%,–
CCC(CC)(CNC(=O)CCCO)c1cccc(OC)c1,0.725% [at 42.5 µM],–
CC(C)(N)Cc1ccccc1Cl,-6.44% [at 42.5 µM],–
C/C=C/CC#N,3.51%,–
CCNP(=S)(OC)O/C(C)=C/C(=O)OC(C)C (stereo not given),-7.11%,–

Structure (SMILES),"activity change, negative = inhibition",Potency
NNCc1ccccc1,19.7%,–
COc1cccc(C=O)c1,1.72%,–
O=P(O)(O)CN(CP(=O)(O)O)CP(=O)(O)O,–,inactive
ClC(Cl)(Cl)Cl,-12.1%,–
CCCN1CCC[C@@H]2Cc3[nH]ncc3C[C@H]21,3.08% [at 42.5 µM],–
CN(C)CCN(C)C,33.4%,–
O=C(O)c1c(Cl)ccc2cc(Cl)cnc12,3%,–
CCOc1cc(OP(=S)(OC)OC)nc(CC)n1,5.54%,–
O=C/C=C/c1ccco1,0.869%,–
O=c1[nH]c2ccccc2n1C1CCNCC1,-2.39% [at 42.5 µM],–
C[C@H]1CCCC(=O)CCC/C=C/c2cc(O)cc(O)c2C(=O)O1,–,23.4 µM (active) and 25.2 µM (active)
C(COCC1CO1)OCC1CO1 (stereo not given),28.8%,–
CC(Cc1ccccc1)NCCCCl (stereo not given),0.25% [at 42.5 µM],–
O=C(NC(=O)c1c(F)cccc1F)Nc1cc(Cl)c(F)c(Cl)c1F,10.7%,–
CC(C)(O)C(Cl)(Cl)Cl,5.8% [at 42.5 µM],–
COP(=O)(OC)O/C(C)=C/C(=O)N(C)C,7.27%,–
Nc1c(Cl)c(F)nc(OCC(=O)O)c1Cl,3.38%,–
NC(=O)OCCCc1ccccc1,4.86% [at 42.5 µM],–
CCOC(=O)C(Cl)Cc1cc(-n2nc(C)n(C(F)F)c2=O)c(F)cc1Cl (stereo not given),-7.42%,–
Cn1c(N)nc2c3cccnc3ccc21,-5.91%,–
